Test results reported in PubChem BioAssay.
Active and inactive are the calls of the source.

Experiment: HepG2 liver cancer cell viability effects, profiling panel, resazurin fluorescence, 24 h, PK04 Diversity Set (AID 1172); also: test concentration not given here
Settings: higher = more signal

Structure (SMILES) | z-score
COCCCNC(=O)[C@]1(CCS(=O)(=O)c2ccccc2)N=C(c2ccc(OCCCO)cc2)O[C@@H]1c1ccccc1CN=[N+]=[N-] | -0.776
[N-]=[N+]=Nc1ccccc1C[C@]1(C(N)=O)N=C(c2ccc(OCCCO)cc2)O[C@H]1c1ccccc1N=[N+]=[N-] | -0.0314
C#CCN([C@@H](Cc1ccc(O)cc1)C(=O)OC)[C@@H](/C=C/C1CC1)[C@H](O)Cc1ccccc1 | -1.12
CN(C)c1ccc(C(O)C2C=CC3C(=O)N(c4ccccc4)C(=O)C3N2Nc2ccc([N+](=O)[O-])cc2)cc1 (stereo not drawn) | -0.529
NCCCCCCNC(=O)[C@@H]1C[C@@H]2C(=O)N[C@@H](CCCCN)C(=O)N2[C@@H]1c1cccc(OCCO)c1 | 1.1
CCOC(=O)C1=CC[C@@H](c2ccc(OCc3ccccc3)c(OC)c2)N(S(=O)(=O)c2ccc(C)cc2)[C@H]1c1ccc(SC)cc1 | 0.579
COC(=O)[C@@]1(Cc2ccccc2)[C@H]2c3cc(C(=O)N(C)C)n(Cc4c(CO)[nH]cc(C)c4=O)c3C[C@H]2CN1C(=O)c1ccccc1 | -0.613
CN1C(=O)C2C=CC(C(O)COCc3ccccc3)N(N(c3ccccc3)c3ccccc3)C2C1=O (stereo not drawn) | 0.669
CCC[C@@H]1C[C@@]1(CCC)[C@@H](NC(=O)OCc1ccccc1)c1ccc(-c2ccccc2)cc1 | 2.43
COCCOC(=O)N1C(=O)[C@@]2(c3cc(C#CC4=CCCCC4)ccc31)[C@H](c1ccc(OCCO)cc1)N1[C@H](c3ccccc3)[C@H](c3ccccc3)OC(=O)[C@H]1[C@@H]2C(=O)NC[C@H](O)c1ccccc1 | 0.334
C=C(CCCC)/C(=C/C[C@@H](OC(=O)c1ccncc1)c1ccccc1OCCO)c1cnc2ccccc2c1 | -0.846
CC1CC/C=C\[C@H]2OC34C=CCN(C(C)C)C(=O)[C@H]3N(CCCCCCO)C(=O)[C@@H]4C2C(=O)O1 (stereo partly drawn) | 0.609
O=C1C2C=CC(C(O)c3ccc(Br)cc3)N(Nc3ccccc3F)C2C(=O)N1c1ccccc1 (stereo not drawn) | 0.732
COC(=O)[C@@]1(Cc2ccc(OC)cc2)[C@H]2c3cc(C(=O)N4CCCC4)n(Cc4cccc5ccccc45)c3C[C@H]2CN1C(=O)c1ccccc1 | -0.18
CCOC(=O)C1CCCCN1 (stereo not drawn) | -0.241
COc1ccc([Si](C)(C)[C@H]2[C@H](CCn3cc([C@H](O)c4ccccc4)nn3)O[C@@]3(C(=O)N(Cc4ccc(N5C(=O)c6cccc7cccc5c67)cc4)c4ccccc43)[C@@H]2C)cc1 | -0.0876
[N-]=[N+]=NCc1ccccc1C[C@@]1(C(=O)N2CCOCC2)N=C(c2ccc(OCCCO)cc2)O[C@@H]1c1ccccc1 | -0.932
COC(=O)C(CC#Cc1ccc2c(c1)[C@]1(C(=O)N2)[C@H](C(=O)N2CCN(c3ncccn3)CC2)[C@H]2C(=O)O[C@H](c3ccccc3)[C@H](c3ccccc3)N2[C@@H]1c1ccc(OCCO)cc1)C(=O)OC | -0.589
[N-]=[N+]=Nc1ccccc1[C@@H]1OC(c2ccc(OCCCO)cc2)=N[C@]1(Cc1ccccc1)C(=O)NCC(O)CO (stereo partly drawn) | 0.0381
CCCC[C@@H]1C[C@H]1[C@@H](NC(=O)c1cccs1)c1ccc(C(F)(F)F)cc1 | -0.117
COC(=O)[C@@]1(Cc2ccc(OC)cc2)[C@H]2c3cc(C(=O)N(C)C)n(CCO)c3C[C@H]2CN1C(=O)c1ccccc1 | -0.822
CCOC(=O)C[C@H]1[C@H](OC(=O)Cc2ccc3c(c2)OCO3)[C@@H](NC(=O)CC(C)C)c2cc(OCCCO)ccc2N1C(=O)Cc1ccc(OC)cc1 | -0.334
O=C1NC(=O)C2C1C=CC(C(O)c1ccco1)N2Nc1ccccn1 (stereo not drawn) | -1.32

Experiment: basal S. cerevisiae growth modulation, no modifier, primary screen, OD600, strain BY4716, 24 h, basal condition (AID 1173)
Settings: OD600, 24 h, higher = more signal, called active from +8 up or from −8 down

Structure (SMILES) | z-score
O=C1OCCC=C[C@H]2OC34C=CCN(Cn5nnc6ccccc65)C(=O)[C@H]3N(CCCCCCO)C(=O)[C@@H]4C12 (stereo partly drawn) | 0.506 (inactive)
O=C1C[C@@](C(=O)NCCN2CCOCC2)(c2ccc([N+](=O)[O-])cc2)[C@@H](c2ccc(CO)cc2I)N1C1CCCCC1 | -2.72 (inactive)
NC(=O)N1C(=O)C2C(C1=O)C1C=C(CCCO)C2C(c2cccs2)N1Cc1cccc(OC(F)(F)F)c1 (stereo not drawn) | -3.57 (inactive)
C=C(/C(=C/C[C@H](OC(C)=O)c1ccccc1OCCO)c1cc(C(=O)OC)ccc1OC)C(C)C | -2.2 (inactive)
CCCC[C@@H](O)C1=C(COc2ccccc2)C[C@H]2C(=O)N(C)C(=O)[C@H]2[C@H]1CO | -3.78 (inactive)
O=C1NC(=O)C2C1C=CC(C(O)c1cccc3ccccc13)N2Nc1ccc(Cl)cc1Cl (stereo not drawn) | -4.99 (inactive)
COc1ccc(-c2cc3c(c(CCc4ccccc4)n2)[Si](C(C)C)(C(C)C)OC3)cn1 | 0.0476 (inactive)
COC(=O)[C@@]1(Cc2ccc(F)cc2)[C@H]2c3cc(C(=O)N4CCCC4)n(CCc4ccc(O)c(O)c4)c3C[C@H]2CN1C(=O)c1ccccc1 | 1.78 (inactive)
CC1=C[C@@]2(CO)C(=O)[C@]3(CO3)[C@@H]1[C@H]1[C@]2(C)C=C(CO)C(=O)[C@]12CO2 | -2.6 (inactive)
O=C(NCC(F)(F)F)[C@@H]1c2ccccc2C(=O)N(Cc2ccc(OC(F)(F)F)cc2)[C@H]1c1ccc(CO)cc1 | -1.13 (inactive)
COC(=O)Cn1c(C(=O)N(C)C)cc2c1C[C@H]1CN(C(=O)c3ccccc3)[C@@](Cc3ccc(F)cc3)(C(=O)OC)[C@@H]21 | 2.15 (inactive)
COc1ccc([Si](C)(C)[C@H]2[C@H](CC(=O)N(CCO)Cc3ccccc3)O[C@@]3(C(=O)N(Cc4cccc(N5CCOC5=O)c4)c4ccccc43)[C@@H]2C)cc1 | 0.181 (inactive)
COCCCNC(=O)[C@]1(CCS(=O)(=O)c2ccccc2)N=C(c2ccc(OCCCO)cc2)O[C@@H]1c1ccccc1CN=[N+]=[N-] | 1.67 (inactive)
[N-]=[N+]=Nc1ccccc1C[C@]1(C(N)=O)N=C(c2ccc(OCCCO)cc2)O[C@H]1c1ccccc1N=[N+]=[N-] | -2.88 (inactive)
C#CCN([C@@H](Cc1ccc(O)cc1)C(=O)OC)[C@@H](/C=C/C1CC1)[C@H](O)Cc1ccccc1 | -2.71 (inactive)
CN(C)c1ccc(C(O)C2C=CC3C(=O)N(c4ccccc4)C(=O)C3N2Nc2ccc([N+](=O)[O-])cc2)cc1 (stereo not drawn) | -0.491 (inactive)
NCCCCCCNC(=O)[C@@H]1C[C@@H]2C(=O)N[C@@H](CCCCN)C(=O)N2[C@@H]1c1cccc(OCCO)c1 | 0.0813 (inactive)
CCOC(=O)C1=CC[C@@H](c2ccc(OCc3ccccc3)c(OC)c2)N(S(=O)(=O)c2ccc(C)cc2)[C@H]1c1ccc(SC)cc1 | 0.49 (inactive)

Structure (SMILES) | z-score
COC(=O)[C@@]1(Cc2ccccc2)[C@H]2c3cc(C(=O)N(C)C)n(Cc4c(CO)[nH]cc(C)c4=O)c3C[C@H]2CN1C(=O)c1ccccc1 | 1.79 (inactive)
CN1C(=O)C2C=CC(C(O)COCc3ccccc3)N(N(c3ccccc3)c3ccccc3)C2C1=O (stereo not drawn) | -2.9 (inactive)
CCC[C@@H]1C[C@@]1(CCC)[C@@H](NC(=O)OCc1ccccc1)c1ccc(-c2ccccc2)cc1 | -2.75 (inactive)
COCCOC(=O)N1C(=O)[C@@]2(c3cc(C#CC4=CCCCC4)ccc31)[C@H](c1ccc(OCCO)cc1)N1[C@H](c3ccccc3)[C@H](c3ccccc3)OC(=O)[C@H]1[C@@H]2C(=O)NC[C@H](O)c1ccccc1 | 2.36 (inactive)
C=C(CCCC)/C(=C/C[C@@H](OC(=O)c1ccncc1)c1ccccc1OCCO)c1cnc2ccccc2c1 | -2.19 (inactive)
CC1CC/C=C\[C@H]2OC34C=CCN(C(C)C)C(=O)[C@H]3N(CCCCCCO)C(=O)[C@@H]4C2C(=O)O1 (stereo partly drawn) | -0.815 (inactive)
O=C1C2C=CC(C(O)c3ccc(Br)cc3)N(Nc3ccccc3F)C2C(=O)N1c1ccccc1 (stereo not drawn) | -2.45 (inactive)
COC(=O)[C@@]1(Cc2ccc(OC)cc2)[C@H]2c3cc(C(=O)N4CCCC4)n(Cc4cccc5ccccc45)c3C[C@H]2CN1C(=O)c1ccccc1 | 1.07 (inactive)
CCOC(=O)C1CCCCN1 (stereo not drawn) | 0.466 (inactive)
COc1ccc([Si](C)(C)[C@H]2[C@H](CCn3cc([C@H](O)c4ccccc4)nn3)O[C@@]3(C(=O)N(Cc4ccc(N5C(=O)c6cccc7cccc5c67)cc4)c4ccccc43)[C@@H]2C)cc1 | 0.0957 (inactive)
[N-]=[N+]=NCc1ccccc1C[C@@]1(C(=O)N2CCOCC2)N=C(c2ccc(OCCCO)cc2)O[C@@H]1c1ccccc1 | -2.93 (inactive)
COC(=O)C(CC#Cc1ccc2c(c1)[C@]1(C(=O)N2)[C@H](C(=O)N2CCN(c3ncccn3)CC2)[C@H]2C(=O)O[C@H](c3ccccc3)[C@H](c3ccccc3)N2[C@@H]1c1ccc(OCCO)cc1)C(=O)OC | 1.78 (inactive)
[N-]=[N+]=Nc1ccccc1[C@@H]1OC(c2ccc(OCCCO)cc2)=N[C@]1(Cc1ccccc1)C(=O)NCC(O)CO (stereo partly drawn) | -2.75 (inactive)
CCCC[C@@H]1C[C@H]1[C@@H](NC(=O)c1cccs1)c1ccc(C(F)(F)F)cc1 | 1.95 (inactive)
COC(=O)[C@@]1(Cc2ccc(OC)cc2)[C@H]2c3cc(C(=O)N(C)C)n(CCO)c3C[C@H]2CN1C(=O)c1ccccc1 | 0.474 (inactive)
CCOC(=O)C[C@H]1[C@H](OC(=O)Cc2ccc3c(c2)OCO3)[C@@H](NC(=O)CC(C)C)c2cc(OCCCO)ccc2N1C(=O)Cc1ccc(OC)cc1 | -0.252 (inactive)
O=C1NC(=O)C2C1C=CC(C(O)c1ccco1)N2Nc1ccccn1 (stereo not drawn) | 0.461 (inactive)
